Screening data deposited in PubChem BioAssay by National Center for Advancing Translational Sciences (NCATS).
AmpC detergent: AmpC beta-lactamase inhibition with detergent present; P00811; AmpC hydrolysis of nitrocefin, absorbance 480 nm, 0.01% Triton; Potency, µM (doses to about 114 µM), inactives show top-dose activity change, negative = inhibition, usual class: inhibitors; hit rate 0.041% among 370,000;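 note: potency is the fitted concentration of half-maximal effect; 0% = no-compound wells and -100% = no-enzyme wells; nearly all actives have a fitted effect of over 25% in size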
Target sequence (P00811 whole entry, looked up): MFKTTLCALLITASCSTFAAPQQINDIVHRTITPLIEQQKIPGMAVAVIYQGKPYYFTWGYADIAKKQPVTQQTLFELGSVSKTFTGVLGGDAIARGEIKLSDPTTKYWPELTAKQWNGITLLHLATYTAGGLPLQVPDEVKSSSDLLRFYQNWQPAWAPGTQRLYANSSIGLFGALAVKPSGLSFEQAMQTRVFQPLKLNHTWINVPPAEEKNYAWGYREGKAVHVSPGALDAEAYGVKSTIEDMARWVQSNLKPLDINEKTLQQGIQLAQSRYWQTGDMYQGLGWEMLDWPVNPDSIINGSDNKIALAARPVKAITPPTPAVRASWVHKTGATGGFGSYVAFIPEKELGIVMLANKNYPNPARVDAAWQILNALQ
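AmpC (5.3 nM in the dispensed reagent) in 20 mM phosphate pH 7.0 with 0.01% (detergent screen) or 0.0001% Triton X-100 was preincubated with compounds for 15 min at room temperature. Nitrocefin was then added from an 800 uM solution, and hydrolysis was followed at 480 nm.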
AmpC no deterg: blocks E. coli AmpC beta-lactamase in detergent-free assay; AmpC nitrocefin hydrolysis, absorbance 480 nm, 0.0001% Triton; hit rate 0.52% among 330,000; AID 485341; P00811; Potency, µM (highest dose often 57.1 µM), for the others: at the highest dose activity change, negative = inhibition, hits mostly inhibitors;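 note: potency is the fitted concentration of half-maximal effect; plate controls were no compound for no effect and no enzyme for full effect; nearly all actives have a fitted effect of over 20% in size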
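20 mM phosphate pH 7.0 + 0.01% (detergent screen) or 0.0001% Triton X-100; 5.3 nM AmpC reagent; cpd preinc 15 min RT; nitrocefin (800 uM stock) to start; A480 q20 s × 4 min; Activity was normalised to no-enzyme and no-compound control wells.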
AMA1-RON2 inh: inhibitors of Plasmodium falciparum AMA1-RON2 interaction; AlphaScreen AMA1-biotinylated RON2 peptide binding; Potency, µM (doses to about 58.2 µM), for inactives: at the highest dose activity change, negative = inhibition, usual class: inhibitors; hit rate 0.2% among 360,000;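 note: potency is the fitted concentration of half-maximal effect; 0% = vehicle wells and -100% = peptide control; nearly all actives have a fitted effect of over 45% in size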
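AMA1 (3D7) with his tag at 25 nM final met compounds first, then biotinylated RON2 peptide at 25 nM; detection used donor plus acceptor beads, 10 µg/mL apiece, read by AlphaScreen after 30 min at room temperature.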
SARS PLpro yeast: blocks SARS-CoV papain-like protease in a yeast assay; hit rate 0.19% among 330,000; Potency, µM (series often up to 32.9 µM), without a hit: at the top dose activity, positive = growth rescue, hits mostly activators; S. cerevisiae expressing SARS-CoV PLpro, growth rescue; calls by dose curve; note: potency is the fitted concentration of half-maximal effect; 0% is about no effect; nearly all actives have a fitted effect of over 55% in size
CHX counter: affects cycloheximide protein synthesis inhibition readout, counter-screen. cell reporter, cycloheximide protein synthesis inhibition counterscreen. max response, %. hit rate 12% among 300,000; in the data active = max response mostly above about 13%, no sharp cut-off; inactive = mostly below about 14%; note: read at 38.3 µM for the half of the compounds with a filed dose; 0% is about no effect
Shiga inhibitor: Shiga toxin inhibition; inhibition, % at 38.7 µM; hit rate 9.2% among 290,000; Vero cells, Shiga toxin protein synthesis inhibition reporter; in the data active = inhibition mostly above about 28%, no sharp cut-off; inactive = mostly below about 43%; note: 0% is about no effect
The depositor's hits bear a star; i = inactive; ? = inconclusive; · = not tested or not shown; + = active, no number; [ ] = dose if it differs, or a comment. The full list was thinned out, with hits kept by preference. Unless noted, calls come from the whole dose curve; as a rule, active = well fitted curve in the direction sought with a large enough effect; inconclusive = small, poorly fitted or top-dose-only effect, or another doubt; inactive = no such curve, though single readings can be large; an effect the other way counts as inactive or inconclusive.

SMILES | AmpC detergent | AmpC no deterg | AMA1-RON2 inh | SARS PLpro yeast | CHX counter | Shiga inhibitor
Cc1ccc(NC(=O)c2ccc([N+](=O)[O-])o2)c(C)c1 | 10% | -17% | 4% | -1% | 38* | 80*
CCCCCN1CC(O)=C(c2nc3ccccc3[nH]2)C1=N | -23% | -12%[11.4 µM] | 42% | -1% | 36* | 30
O=C(/C=C/c1ccccc1[N+](=O)[O-])Nc1ccccc1 | -10% | -35% | 0% | -2% | 36* | 101*
CCOc1ccc(S(=O)(=O)NCCC(=O)NCC2COc3ccccc3O2)cc1 (centres undefined) | 1% | -7% | -4% | -1% | · | ·
O=C(CN1CCCC1)Nc1nc(-c2ccc(Cl)cc2)cs1 | · | · | 78% | · | · | ·
COc1ccc(NC(=O)Nc2nnc(C(C)C)s2)cc1 | -10% | -27% | -8% | 6% | 42* | 62*
CCCOc1ccc2c(C)c(CC(=O)OC)c(=O)oc2c1 | -10% | 0% | -2% | -3% | 31* | 52*
CCOC(=O)c1cnc2ccccc2c1NCc1ccco1 | 10% | 4% | -8% | -2% | 23* | 52*
O=C(Cc1ccccn1)Nc1ccccc1 | ? | -27% | 9% | 2% | -1 | 18
Nc1nc(SCc2ccccc2)ns1 | -6% | -40% | 15% | -10% | 17* | 35*
Cc1ccc2[nH]c(C(=O)N3CCOCC3)cc2c1 | -13% | -10% | -9% | -5% | + | 17
CC[C@@H]1C(c2cccc(C)c2)=NN(c2ccccc2)[C@H]1C(=O)N1CCOC1=O | · | 2% | 29% | 5% | 16 | i
FC(F)(F)Oc1ccc(NC2=NCCCS2)cc1 | -7% | -16% | 6% | -2% | 33* | 39*
O=C(Nc1ccc(N2CCOCC2)cc1)c1cc(F)c(F)cc1Cl | ? | -14% | -12% | -7% | 35* | 56*
O=C(Nc1ccc(F)c(Cl)c1)c1nsc(Cl)c1Cl | 1% | -27% | 5% | 0% | 47* | 82*
Cc1nc(C(F)(F)F)ccc1C(=O)Nc1ccccc1F | 1% | -12% | 7% | 0% | 21 | 0
COc1ccccc1N1CCN(C(=O)Cc2ccc(Cl)cc2)CC1 | -11% | 189% | -10% | -2% | 17* | 31
COc1ccc(NC(=O)Nc2ccc3c(c2)CCC3)cc1OC | -6% | -19% | -3% | -1% | 17* | 56
COc1ccc(-c2cn(CC3CCCCC3)nn2)cc1 | -5% | -5% | 10% | -4% | 16* | 17*
CS(=O)(=O)N1CCc2cc(C(=O)Nc3ccccc3Cl)ccc21 | ? | -18% | 2% | -20% | 27* | 37
Fc1ccc(-c2nc(-c3cnccn3)no2)c(Cl)c1 | 5% | -15% | -14% | -1% | 40* | 83*
O=C(NCC1CCCO1)C1CCN(S(=O)(=O)c2cccc3cccnc23)CC1 (centres undefined) | -1% | 3.2µM* | 12% | -3% | 4 | -3
CCn1c(/C=C/c2c(C)[nH]c3ccccc23)nc2ccccc2c1=O | -3% | -6% | 17% | 17% | 7 | 10
Cc1noc(NS(=O)(=O)c2ccc(NC(=O)c3nn(-c4ccccc4)ccc3=O)cc2)c1C | -11% | -27% | -1% | 3% | -2 | -4
O=c1nc2sc3ccccc3n2c(=O)n1-c1ccc(Cl)cc1 | -11% | -30% | -2% | 2% | 29* | 22
CCCc1cc(=O)[nH]c(SCC(=O)Nc2sc(C(N)=O)c(C)c2C(=O)OCCOC)n1 | -15% | -16% | 25% | 1% | · | ·
CC(C)c1ccc(NC(=S)NN(c2ccccc2)c2ccccc2)cc1 | -11% | -22% | -4% | -12% | 5 | 13
COC(=O)/C=C1\S/C(=N/N=C/c2ccc(Cl)cc2)NC1=O | 2% | -27% | -5% | -6% | -1 | -4
NS(=O)(=O)c1ccc(N/N=C/c2cn(-c3ccccc3)nc2-c2ccccc2)c([N+](=O)[O-])c1 | -14% | -33% | -13% | 0% | 1 | -11
Cc1ccc(NC(=O)CNc2cccc(C)c2C)c(C)c1 | -12% | -27% | -7% | -9% | 8 | 42
